About 1,100 (44%) of roughly 2,500 compounds were called active.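 The calls were made as follows: active = inhibition above 50% at 4 µM in the single-point screen; inactive = inhibition of 50% or less.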 So high a share suggests a set chosen from earlier hits. The list shows a part of the results.
Assay: TNF-a-driven NF-kB reporter inhibitors, primary screen, selectivity assay for NOD1/NOD2 signaling inhibitor project, cell-based, HEK293T NF-kB-Luc, luminescence (AID 1852)
Conditions: TNF-a induced, 14 h, at 4 µM, hits give high values

inhibition, active:
C=CCSc1nc2ccccc2n1C(=O)/C=C/c1ccc(OC)c(OC)c1 89.7%, Cn1nccc1C(=O)NC1CCCc2c1cnn2-c1ccc(C(C)(C)C)cc1 (centres undefined) 72.8%, O=C(NC1CCCCC1)C(c1cccnc1)N(C(=O)CCl)c1cccc(Cl)c1 (centres undefined) 75.7%, Cc1cccc(NC2=C/C(=N/S(=O)(=O)c3cccs3)c3ccccc3C2=O)c1 63.9%, CC(C)(C)C1C/C(=C/c2ccccn2)C(=O)/C(=C/c2ccccn2)C1 (centres undefined) 103%, CCn1c(Oc2ccccc2F)nc2c1c(=O)n(C)c(=O)n2C 69.1%, O=C(CCCc1nc(-c2ccc(Cl)cc2)no1)NC1CCCC1 55.5%, O=C(Nc1ccc(S(=O)(=O)N2CCCCC2)cc1)c1ccc(CN2CCc3ccccc3C2)cc1 59%, Cc1cc(N2CCOCC2)c2c(N)c(Br)cc(C)c2n1 80.6%, CCN1/C(=C/c2cccc[n+]2C)Sc2ccc(OC)cc21 50.4%, Cn1c(-c2ccccc2)c(C(=O)CCl)c2ccccc21 76.3%, O=C(Nc1ccc(N2CCN(c3ncccc3C(F)(F)F)CC2)nc1)c1cccs1 64.1%, O=C(NCc1cccnc1)/C(=C/c1ccc(-c2ccc(Cl)cc2)o1)S(=O)(=O)c1ccccc1 85.2%, CCOC(=O)C1=C(Cc2ccc(F)cc2)C(=O)c2ccccc2C1=O 90.8%, CCC(=O)NC(c1ccc(C)cc1)c1cc([N+](=O)[O-])c2cccnc2c1O (centres undefined) 84.6%, Cn1c(=O)c(C#N)c(-c2ccc(F)cc2)c2cc(C(=O)c3cc(Cl)cc(Cl)c3O)cnc21 95.8%, COc1ccccc1Nc1nc(-c2sc(NC(=O)c3ccco3)nc2C)cs1 82.3%, O=c1cc(C(F)(F)F)[nH]c2ccc(OC(F)(F)F)cc12 78.8%, Oc1c(Cl)cc(Cl)c2cccnc12 102%, N#Cc1c(NC(=O)CSc2ncn[nH]2)sc2c1CCCC2 53.4%, O=C(CN1C(=O)c2ccccc2S1(=O)=O)c1ccc2c(c1)OCCCO2 95.7%, Cc1sc2nc(CSc3ccccc3)nc(N3CCC(C(N)=O)CC3)c2c1C 53.5%, N#C/C(=C\C=C\c1ccccc1[N+](=O)[O-])C(=O)NC1CCCCC1 61.6%, O=C(Nc1nc2ccccc2n1CCOc1ccc(Cl)cc1)c1ccco1 102%, COc1cccc(N=Nc2c(N)[nH]n3c(=O)cc(-c4ccccc4)nc23)c1 75.4%, CCc1c(C)sc2nc(C(C)C)nc(SCC(=O)N3CCc4ccccc4C3)c12 53.6%, CCCc1nnc(NC(=O)c2nc(S(=O)(=O)Cc3ccc(C)cc3)ncc2Cl)s1 94.4%, Cc1ccc(CS(=O)(=O)c2ncc(Cl)c(C(=O)Nc3nnc(C(C)C)s3)n2)cc1 85.6%

inhibition, inactive:
O=C(Nc1ccc(N2CCCC2)c(Cl)c1)c1ccc([N+](=O)[O-])o1 -26.1%, COc1ccc(C2=Nn3c([n+](C)c4ccccc43)SC2)cc1 32.8%, COc1cc2c(cc1OC)C(c1ccc(-c3cc(Cl)ccc3Cl)o1)=NCC2 26.5%, Cc1ccc(/C=C2/SC(=S)N(c3ccc(S(=O)(=O)Nc4nccs4)cc3)C2=O)cc1 21%, Cc1cc(C)cc(NC(=O)/C=C/c2ccc([N+](=O)[O-])s2)c1 -10.2%, Cc1cccc(C(=O)Nc2scc(CC(C)C)c2C(=O)O)c1 -33.5%, CCOc1ccc(/C=N/NC(=O)C(O)c2ccccc2)c(O)c1 (centres undefined) 45.4%, CN(C(=O)COc1ccccc1C(=O)NCCOc1ccccc1)c1ccccc1 17.7%, COc1ccc(NS(=O)(=O)c2ccc3oc(SC(C)C(N)=O)nc3c2)cc1 (centres undefined) 2.2%, Clc1cccc(Cl)c1CON/C=N/c1ncnc2sccc12 15.1%, O=[N+]([O-])c1nn(-c2ccc3c(c2)OCCO3)n(O)c1=Nc1ccccc1 38%, O=c1c(-c2ccc(Cl)cc2)coc2c(CN3CCCCC3)c(O)ccc12 37.4%, Cc1ccc(OCc2nnc(SC3CCc4ccccc4C3=O)n2C)cc1 (centres undefined) 17.5%, CC(=O)O[C@]1(C(C)=O)CC[C@H]2[C@@H]3C=CC4=CC(=O)C=C[C@]4(C)[C@H]3CC[C@@]21C 32.7%, COc1ccc(O)c(CNn2c(-c3ccc(Br)cc3)nc3ccccc3c2=O)c1 12.6%, O=C(c1ccc(-c2ccccc2)cc1)N1CCN(c2ccccn2)CC1 18.3%, COC(=O)C1=C(C)N(c2ccc(F)cc2)/C(=C/c2ccc(O)cc2)C1=O -3%, O=C(CCc1nnc(-c2ccc(-c3ccccc3)cc2)o1)N1CCCCC1 -6.8%, Cc1cc(NC(=O)/C=C/c2ccc(F)cc2)n(-c2nc3ccccc3[nH]2)n1 -3.9%, O=C(Nc1ccc(Cl)cc1)OCc1cncs1 -60.4%, O=C(CCC(=O)Nc1ccc(Br)cc1)N/N=C/c1ccccc1O 49.3%, CCOc1ccc(C(=O)NC2CCN(C(=O)Nc3ccccc3OC)CC2)cc1 14.2%, O=C(COc1ccc(C(=O)c2ccccc2)cc1)Nc1cccnc1 46.8%, COc1ccccc1C1/C(=C(/O)c2ccc(OC(C)C)cc2)C(=O)C(=O)N1c1cc(C)on1 (centres undefined) 35.4%, CC1CCN(S(=O)(=O)c2nnc(NC(=O)c3cccc(Cl)c3)s2)CC1 37%, CC(=O)NC(c1ccco1)c1ccc2cccnc2c1O (centres undefined) 26.6%, COc1cccc(NC(=O)CCC2CCN(C(=O)c3cncs3)CC2)c1 4.6%, C=CCn1c(O)c(N=NC(=S)Nc2cccc(C)c2)c2ccccc21 8.8%, C=CCn1c(C)c(/C=C/c2cc[n+](C)cc2)c2ccccc21 12%, COc1ccc(C(=O)n2cc(C(=O)c3cc(C)ccc3O)cn2)cc1OC 36.5%, O=C(Nc1cccc(Br)c1)c1ccc(Cl)c(S(=O)(=O)N2CCOCC2)c1 45.4%

Reference: PubChem BioAssay AID1852 (Sanford-Burnham Center for Chemical Genomics, 2009)
